Measurements: PubChem BioAssay (NCI)
Values joined by “and” are separate entries in the source; they are usually repeats but may differ in a detail not shown here. Equal values may be shown once. The panel holds about 83,000 compounds, 20% with a hit somewhere; the sample as a whole holds those more often.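 Treatment: one concentration, 48 hours, 96-well format. Scoring: percent growth, with anything below 10 considered active.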 Active and inactive are the calls of the source.

How the values were obtained:
Test in all cases: NCI-60 one-dose screen, 48 h (100 = growth as untreated, 0 = no growth, -100 = all killed)
MOLT-4 leukemia = conditions: 10 µM
SR leukemia = conditions: 10 µM
RPMI-8226 leukemia = conditions: 10 µM
OVCAR-8 ovarian = conditions: 10 µM
OVCAR-5 ovarian = conditions: 10 µM
OVCAR-4 ovarian = conditions: 10 µM
SK-OV-3 ovarian = conditions: 10 µM
IGROV1 ovarian = conditions: 10 µM
OVCAR-3 ovarian = conditions: 10 µM
NCI/ADR-RES ovarian = conditions: 10 µM
T-47D breast = conditions: 10 µM
BT-549 breast = conditions: 10 µM
MDA-MB-435 melanoma = conditions: 10 µM
SW-620 colon = conditions: 10 µM
MCF7 breast = tested on: MCF7 breast
HCT-116 colon = conditions: 10 µM
HCC-2998 colon = conditions: 10 µM
KM12 colon = conditions: 10 µM

Measured: growth

Cc1cc([N+](=O)[O-])c2ccccc2[n+]1[O-]
active: MOLT-4 leukemia -24.5% | SR leukemia -10.2% and -21.8% | RPMI-8226 leukemia -23.6% and -42.3% | OVCAR-8 ovarian 9.55% and -40.6% | OVCAR-3 ovarian -32.2% and -41% | NCI/ADR-RES ovarian 7.18% and 0.529% | T-47D breast -6.69% and -8.77% | BT-549 breast -36.6% and -19.4% | MDA-MB-435 melanoma -53.1% and -81.3% | SW-620 colon -10.5% and -30% | MCF7 breast; 10 µM unless noted -11.2% and 4.36% | HCT-116 colon -26.4% and 0.608% | HCC-2998 colon -67.8% and -90.8% | KM12 colon -40.8% and -59.2%
46.8% (inactive) and 5.5% (active): IGROV1 ovarian
7.72% (active) and 21.4% (inactive): SK-OV-3 ovarian
inactive: OVCAR-5 ovarian 20.9% and 13.3% | OVCAR-4 ovarian 84.1% and 58.4%

C=NCC#N
inactive: MOLT-4 leukemia 94.6% and 107% | SR leukemia 83.8% and 108% | RPMI-8226 leukemia 92.4% and 115% | OVCAR-8 ovarian 104% and 108% | OVCAR-5 ovarian 98.8% and 93.5% | OVCAR-4 ovarian 114% and 108% | SK-OV-3 ovarian 113% and 96.6% | IGROV1 ovarian 110% and 115% | OVCAR-3 ovarian 105% and 119% | NCI/ADR-RES ovarian 102% and 107% | T-47D breast 98.8% and 93.6% | BT-549 breast 103% and 89.3% | SW-620 colon 100% and 115% | MCF7 breast; 10 µM unless noted 109% and 92.1% | HCT-116 colon 98.2% and 107% | HCC-2998 colon 100% and 125% | KM12 colon 99.4% and 109%

NC(=O)c1cc([N+](=O)[O-])c(Cl)c([N+](=O)[O-])c1
active: MOLT-4 leukemia -13.3% | SR leukemia -3.5% | RPMI-8226 leukemia -10.4% | OVCAR-3 ovarian -41.1% | SW-620 colon -85.2% | HCT-116 colon -79.3%
inactive: OVCAR-8 ovarian 85.1% | OVCAR-5 ovarian 111% | OVCAR-4 ovarian 71.8% | SK-OV-3 ovarian 104% | IGROV1 ovarian 102% | NCI/ADR-RES ovarian 111% | T-47D breast 27.5% | BT-549 breast 113% | MDA-MB-435 melanoma 109% | MCF7 breast; 10 µM unless noted 22.3% | HCC-2998 colon 109% | KM12 colon 91.6%

O=C1CCC(=O)N1SC(Cl)(Cl)Cl
inactive: MOLT-4 leukemia 90.4% | SR leukemia 95.2% | RPMI-8226 leukemia 108% | OVCAR-8 ovarian 106% | OVCAR-5 ovarian 110% | OVCAR-4 ovarian 110% | SK-OV-3 ovarian 109% | IGROV1 ovarian 92.6% | OVCAR-3 ovarian 122% | NCI/ADR-RES ovarian 110% | T-47D breast 118% | BT-549 breast 104% | SW-620 colon 100% | MCF7 breast; 10 µM unless noted 97.2% | HCT-116 colon 106% | HCC-2998 colon 103% | KM12 colon 105%

O=S(=O)(F)c1ccc(Cl)cc1
inactive: MOLT-4 leukemia 105% | SR leukemia 107% | RPMI-8226 leukemia 97.9% | OVCAR-8 ovarian 102% | OVCAR-5 ovarian 113% | OVCAR-4 ovarian 115% | SK-OV-3 ovarian 104% | IGROV1 ovarian 113% | OVCAR-3 ovarian 108% | NCI/ADR-RES ovarian 109% | T-47D breast 105% | BT-549 breast 112% | SW-620 colon 100% | MCF7 breast; 10 µM unless noted 102% | HCT-116 colon 106% | HCC-2998 colon 83.2% | KM12 colon 104%

C/C(=C\c1ccc(Cl)c(Cl)c1)[N+](=O)[O-]
-91.5% (active) and 88.2% (inactive): HCT-116 colon
inactive: SR leukemia 12.3% and 88.6% | OVCAR-8 ovarian 11.9% and 90.8% | OVCAR-5 ovarian 108% and 104% | SK-OV-3 ovarian 108% and 96.6% | NCI/ADR-RES ovarian 30.8% and 93.2% | BT-549 breast 76.3% and 103% | HCC-2998 colon 99.6% and 100%
-55.8% (active) and 111% (inactive): IGROV1 ovarian
-42.5% (active) and 114% (inactive): OVCAR-4 ovarian
-35.5% (active) and 98.3% (inactive): KM12 colon
4.34% (active) and 79.2% (inactive): MOLT-4 leukemia
-89.1% (active) and 98.6% (inactive): SW-620 colon
-97.7% (active) and 107% (inactive): OVCAR-3 ovarian
-85.1% (active) and 80.6% (inactive): MCF7 breast; 10 µM unless noted
-10.7% (active) and 91.3% (inactive): RPMI-8226 leukemia
-79.3% (active) and 57.7% (inactive): T-47D breast

COc1cc2c(c(OC)c1OC)-c1ccc(O)c(=O)cc1[C@@H](NC(C)=O)CC2
active: OVCAR-3 ovarian 3.49% | MCF7 breast; 10 µM 7.81% | MCF7 breast; 100 µM -47.9%
inactive: MOLT-4 leukemia 46.6% | SR leukemia 30.1% | RPMI-8226 leukemia 40.9% | OVCAR-8 ovarian 36.7% | OVCAR-5 ovarian 70.1% | OVCAR-4 ovarian 46.5% | SK-OV-3 ovarian 66.9% | IGROV1 ovarian 51.9% | NCI/ADR-RES ovarian 74.3% | T-47D breast 18.4% | BT-549 breast 59.9% | SW-620 colon 50.2% | HCT-116 colon 26.1% | HCC-2998 colon 66.9% | KM12 colon 57.4%
